From PubChem BioAssay
Pin1 inh: qHTS Assay to Find Inhibitors of Pin1; Potency, µM (top dose mostly 115 µM), inactives show at the top dose activity, negative = inhibition, hits mostly inhibitors; AID 504891, 2011; 0.009% of 390,000 active; Peptidyl-prolyl cis-trans isomerase NIMA-interacting 1 (Homo sapiens), Q13526; Pin1 FP peptide displacement, HiFluor488, 10 min; active means well fitted inhibition curve with a large enough effect in the polarisation, with a control signal flat, not every such curve was filed as active; inconclusive means small, poorly fitted or top-dose-only effect, or effect the other way, or a change in a side signal; inactive means no such curve, though single readings can be large or run the other way; the % refers to the polarisation; further: potency means the concentration at half of the fitted maximal effect; on the % scale 0 is the no-effect control and ±100 the full control effect
Target sequence (Q13526 whole entry, looked up): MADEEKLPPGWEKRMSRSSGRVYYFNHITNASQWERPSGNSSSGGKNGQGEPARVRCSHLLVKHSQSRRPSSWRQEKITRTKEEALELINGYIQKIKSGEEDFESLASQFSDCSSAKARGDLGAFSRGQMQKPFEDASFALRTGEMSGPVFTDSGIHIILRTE
PKM2 act: qHTS Assay for Activators of Human Muscle isoform 2 Pyruvate Kinase; Pyruvate kinase PKM (Homo sapiens), P14618; AID 1631, 2009; 0.34% of 260,000 active; Potency, µM (doses to about 57.5 µM), for the others: top-dose activation, usual class: activators; purified PKM2, Kinase-Glo ATP luminescence, activation; response scale: 0% is enzyme alone, no compound; further: potency means the concentration at half of the fitted maximal effect; on the % scale 0 is the no-effect control and ±100 the full control effect; nearly all actives have a fitted effect of over 55% in size
Target sequence (P14618 whole entry, looked up, canonical isoform): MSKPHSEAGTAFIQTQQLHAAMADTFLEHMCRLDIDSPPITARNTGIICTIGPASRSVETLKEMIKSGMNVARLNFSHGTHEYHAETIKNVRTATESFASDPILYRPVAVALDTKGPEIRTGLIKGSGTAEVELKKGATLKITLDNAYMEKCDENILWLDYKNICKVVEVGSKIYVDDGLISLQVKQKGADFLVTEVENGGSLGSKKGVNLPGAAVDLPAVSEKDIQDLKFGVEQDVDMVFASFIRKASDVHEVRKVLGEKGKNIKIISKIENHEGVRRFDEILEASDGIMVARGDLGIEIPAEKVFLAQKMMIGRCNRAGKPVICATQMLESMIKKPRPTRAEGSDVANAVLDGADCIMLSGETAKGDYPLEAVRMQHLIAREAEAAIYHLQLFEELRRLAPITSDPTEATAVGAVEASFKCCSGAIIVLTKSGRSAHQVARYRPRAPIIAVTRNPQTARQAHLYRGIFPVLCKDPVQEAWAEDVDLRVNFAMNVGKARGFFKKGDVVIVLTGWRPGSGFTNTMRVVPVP
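Kinase-Glo luminescence reports ATP generated from ADP (0.1 mM) and PEP (0.5 mM) by purified hPK-M2 after 1 h at room temperature, pH 7.2 imidazole buffer; intermediate enzyme activity allows detecting inhibitors and activators.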
ClpP mod: qHTS Assay for Activators of ClpP | ATP-dependent Clp protease proteolytic subunit (Bacillus subtilis (strain 168)), P80244 | purified B. subtilis ClpP, FRET peptide cleavage, 20 min | Potency, µM (series often up to 57.5 µM), for inactives: top-dose activity change, negative = active | 1.9% of 340,000 active | AID 651965, 2013; active means well fitted falling curve with a large enough effect; inconclusive means small, poorly fitted or top-dose-only effect; inactive means no such curve, though single readings can be large or run the other way; further: potency means the concentration at half of the fitted maximal effect; the source files actives as falling curves though it sought activators and does not explain the sign; nearly all actives have a fitted effect of over 65% in size
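ClpP 10 microg/mL final, pH 8 Tris/KCl buffer with BSA, glycerol, Tween-20; compound pinned in; FRET-FV substrate; RT 20 min; Ex320/Em430; ΔFRET vs ADEP 5.8 microM, DMSO, no enzyme.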
USP2a block: qHTS Assay for Inhibitors of Ubiquitin-specific Protease USP2a Using CHOP2 as the Reporter | Ubiquitin carboxyl-terminal hydrolase 2 (Homo sapiens), O75604 | USP2 core, Ub-CHOP2 coupled fluorogenic reporter, 485/531 | Potency, µM (series often up to 38.3 µM), for inactives: at the top dose activity change, negative = inhibition, usual class: inhibitors | 0.01% of 330,000 active;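 further: potency means the concentration at half of the fitted maximal effect; plate controls were DMSO wells for no effect and full inhibition by NEM control for full effect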
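Deubiquitinase activity read as fluorescence (485/531 nm) after Ub-CHOP2 cleavage activates the enterokinase reporter on its substrate; USP2 core 10nM, Ub-CHOP2 and substrate 25nM each, 30min compound preincubation then 60min RT; data normalized to NEM, curves fitted.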
IL-2 act: qHTS of IL-2 Activators; IL-2 activation reporter assay, cell-based qHTS; stimulated with anti-CD3/CD4/CD28 beads; in transgenic mouse T cells; activation, % (series mostly up to about 46 µM); 0.065% of 360,000 active; in the data active means activation above about 50%; inconclusive means mostly about 30% to 49%; further: 0% is about no effect
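Screening format: compound pinned onto unstimulated transgenic mouse T cells, 60 min incubation, then anti-CD3/anti-CD4/anti-CD28 bead stimulation for 18 hours at 37 degrees C, followed by EGFP and DsRed detection.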
a7 integrin act: qHTS for Activators of Integrin-Mediated Alleviation for Muscular Dystrophy. alpha7betagal myoblasts, beta-gal FDG fluorescence, 48 h. Potency, µM (top dose mostly 38.3 µM), inactives show at the highest dose activation, most hits filed as activators. 0.064% of 350,000 active;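 further: potency means the concentration at half of the fitted maximal effect; 100% = response of the positive control SU9516; nearly all actives have a fitted effect of over 60% in size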
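Alpha7betagal+/- myoblasts (passage 13) were plated 16-24 hr, then exposed to compounds (1:260 dilution of DMSO stock) for 48 hours at 37C. After MPER lysis, β-galactosidase reporter activity was read as FDG fluorescence (ex 480/em 540) after 30 minutes.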
ClpP inh valid: qHTS Assay for Activators of ClpP: Hit Validation of Inhibitors; 40% of 470 active; Potency, µM (top dose mostly 57.5 µM), for inactives: at the top dose activity change, negative = inhibition, hits mostly inhibitors; purified B. subtilis ClpP, FRET-FV substrate cleavage, 20 min; AID 743245, 2014; shares compounds with ClpP mod; further: potency means the concentration at half of the fitted maximal effect; on the % scale 0 is the no-effect control and ±100 the full control effect; nearly all actives have a fitted effect of over 70% in size
The depositor's hits bear a star; ? = inconclusive; . = no result given; [ ] = dose if it differs, or a comment. In the library only some 1.9% were active in any assay of this set; here they are far more common. Unless noted, the call rests on the fitted dose curve; in most records, active means well fitted curve in the direction sought with a large enough effect; inconclusive means small, poorly fitted or top-dose-only effect, or another doubt; inactive means no such curve, though single readings can be large; an effect the other way counts as inactive or inconclusive.

SMILES | Pin1 inh | PKM2 act | ClpP mod | USP2a block | IL-2 act | a7 integrin act | ClpP inh valid
c1ccc(-c2ccc(-c3cn4c(n3)CCC4)cc2)cc1 | -1% | -5% | 2.8µM* | -6% | 4 | 18% | 22µM*
O=C(Nc1ccc(Br)cc1)c1cc(-c2cccs2)nc2ccccc12 | 18% | . | 38% | . | . | . | 24µM*
Cc1ccc2oc(-c3ccc(NC(=O)c4ccc5c(c4)OCO5)cc3)nc2c1 | 0% | -2% | 3.2µM* | 0% | 4 | 15% | 12µM*
Cc1ccc(C(=O)Nc2cccc(C(F)(F)F)c2)cc1NC(=O)c1nccnc1N | 4% | -2% | 159% | 0% | 2 | 17% | ?
C[C@H]1Cc2c(COc3ccccc3)nc3c(c2CO1)CN(C(=O)C1CCCCC1)CC3 | . | 1%[11.5 µM] | . | . | . | . | .
CCOc1cccc(C2C=C(c3ccc4c(c3)OCO4)NC(c3ccc(Cl)cc3)N2)c1O (stereo unspecified) | -1% | . | 3% | . | . | . | .
Cn1c(=O)n(-c2ccc(C(C)(C)C#N)cc2)c2c3cc(-c4cnc5ccccc5c4)ccc3ncc21 | . | . | 4%[115 µM] | . | . | . | .
CN(C(=O)c1ccoc1)c1ccccc1I | -1% | . | . | . | . | . | .
COc1cc(NC(=O)c2cccnc2)ccc1-c1cc2ccccc2oc1=O | . | 1% | . | 12% | . | . | .
CCOc1ccc(C2C=C(c3ccc(C)cc3)Nc3nnnn32)cc1 (stereo unspecified) | ? | 2% | 10µM* | 8% | 21 | -27% | -11%
COc1cccc(C2c3c(ncn(-c4ccc5c(c4)OCO5)c3=N)Oc3ccc4ccccc4c32)c1 (stereo unspecified) | 17% | . | . | . | . | . | .
COCCCNC(=S)Nc1cc2oc3ccccc3c2cc1OC | 1% | -2% | -24% | 3% | -3 | 4% | .
Cc1cccc(S(=O)(=O)c2c(N)n(/N=C/c3cccnc3)c3nc4ccccc4nc23)c1 | -1% | -8% | 0% | 1% | 8 | -3% | .
COc1ccc(CCNC(=O)Cn2nc(C)c3c(C)n(-c4ccc(C)cc4)nc3c2=O)c(OC)c1 | 165% | . | -8% | -1% | . | . | .
CC1(C)CC(=O)c2cnc(NC(=O)CCc3ccccc3)nc2C1 | -5% | 3% | -2% | 6% | 0 | 5% | .
Cc1ccccc1Nc1c(-c2c[nH]c3ccccc23)nc2ccc(Cl)cn12 | ? | . | 5µM* | . | . | . | -16%
CC(=O)Nc1cccc(NC(=O)Nc2ccc(C)c(Cl)c2)c1 | 7% | -2% | 1.8µM* | 1% | -2 | ? | 0%
COC(=O)Cn1c2ccc(OC)cc2c2nc3ccccc3nc21 | 3% | 0% | 0% | 1% | 2 | 0% | .
CNc1nnc(-c2cccc(N(C)C)c2)s1 | 0% | -6% | 39% | 3% | -1 | 25% | 0%
CCOC(=S)SCc1cn2ccccc2n1 | 1% | 16% | . | 0% | 5 | 4% | .
CCc1ccc(-n2nc3ccc(NC(=O)c4ccc5c(c4)OCO5)cc3n2)cc1 | 4% | 5% | 3.2µM* | 2% | -1 | -5% | -14%
CCCC[C@H]1CCCO[C@@](C(=O)NCc2ccccn2)(C(F)(F)F)C1 | 1% | . | . | . | . | . | .
Cc1cc(N2CCN(C)CC2)n2cc(-c3ccc(F)cc3)nc2n1 | 1% | 0% | 7.1µM* | 0% | -3 | 25% | 27µM*
CCOc1ccc(-c2cn3c(n2)sc2cc(C(=O)NC4CCCc5ccccc54)ccc23)cc1 (stereo unspecified) | -11% | . | 5µM* | . | . | . | ?
O=C(C[n+]1ccccc1)c1cccc([N+](=O)[O-])c1 | . | . | 1% | . | . | . | .
SMILES | Pin1 inh | PKM2 act | ClpP mod | USP2a block | IL-2 act | a7 integrin act | ClpP inh valid
O=C(CCc1ccc(S(=O)(=O)N2CCOCC2)cc1)N1CCc2ccccc2C1 | 3% | -4% | 424% | 0% | 1 | 12% | 0%
CCS(=O)(=O)Nc1cccc(C2=NN(S(=O)(=O)c3ccccc3)C(c3ccco3)C2)c1 (stereo unspecified) | 23% | ? | . | 3% | -4 | -7% | .
CCc1ccc(CCC(=O)Nc2nccs2)o1 | -1% | -2% | -1% | 3% | -1 | -7% | .
CCOc1cc(C(=O)Nc2ccc(-c3nc4cc(C)ccc4o3)cc2)cc(OCC)c1OCC | 6% | . | 3.2µM* | . | . | . | 31µM*
O=C(c1cc2c(=O)n3ccccc3nc2s1)N1CCOCC1 | 0% | -8% | 4.5µM* | 0% | 2 | 8% | 24µM*
CC1(C)SC2c3ccccc3C(=O)N2[C@@H]1C(=O)NCCCN1CCOCC1 (stereo partly specified) | 1% | 0% | 2% | 0% | 0 | -8% | .
NC(=O)c1ccccc1NC(=O)c1ccc(-c2ccc(Br)cc2)o1 | 22% | . | 187% | . | . | . | 17µM*
Cn1c(=O)n(C)c2cc(NS(=O)(=O)c3ccc(C(C)(C)C)cc3)c(NCc3ccccc3)cc21 | -7% | . | 3.5µM* | . | . | . | 22µM*
COc1ccc(S(=O)(=O)N(C)c2ccc(C(=O)N3CCOCC3)cc2)cc1 | -6% | -4% | 2.2µM* | -1% | 0 | -2% | 0%
CCC[N+](C)(C)c1ccc(/C=C/c2ccnc3ccccc23)cc1 | . | . | 1% | . | . | . | .
CCOC(=O)c1[nH]c2ccc(F)cc2c1NC(=O)CN1CCc2cc(OC)c(OC)cc2C1 | . | 0% | . | 4% | . | . | .
CC(C)CCNC(=O)COc1ccc2c(c1)C(=O)CC(C)(C)O2 | 2% | 4% | 28µM* | 0% | -1 | 26% | 15µM*
O=S(=O)(Nc1cccc(-c2cn3cccnc3n2)c1)c1ccc(F)cc1 | 5% | -1% | 4µM* | 3% | -1 | -1% | 24µM*
O=C(Cc1ccccc1Cl)NO | . | . | -1% | . | . | . | .
COc1ccc(CN2CC[C@H]3C=CC[C@@H](C(=O)N4CCN(c5ccccc5)CC4)[C@H]3C2=O)cc1OC | . | . | 1% | . | . | . | .
O=C(Cn1c(=O)sc2ccccc21)NCCOc1ccccc1F | 1% | 2% | 7.9µM* | -1% | -2 | 10% | -1%
